G9a block – qHTS Assay for Inhibitors of Histone Lysine Methyltransferase G9a; Potency, µM (titrated, usually from 102 µM), inactives show top-dose activity, negative = inhibition, hits mostly inhibitors; 8.8% of 350,000 active; AID 504332, 2011; Histone-lysine N-methyltransferase EHMT2 (Homo sapiens), Q96KQ7; G9a H3K9 monomethylation, AlphaScreen, 2 h; note: % is set by controls: 0 for no effect and ±100 for the full control effect; nearly all actives have a fitted effect of over 75% in size
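Readings reflect AlphaScreen signal from monomethyl-H3K9 antibody detection. HMT at 20 nM; substrate b-H3K9 500 nM; cofactor SAM 20 uM; 2 h RT reaction; compounds tested as titrations in qHTS with 15 min preincubation.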
BAZ2B block – qHTS Assay for Inhibitors of BAZ2B; Bromodomain adjacent to zinc finger domain protein 2B (Homo sapiens), Q9UIF8; AlphaScreen BAZ2B-H3K14Ac peptide displacement; Potency, µM (titrated, usually from 114 µM), inactives show at the top dose activity change, negative = inhibition, usual class: inhibitors; 4.4% of 360,000 active; AID 504333, 2011; note: % is set by controls: 0 for no effect and ±100 for the full control effect; nearly all actives have a fitted effect of over 60% in size
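BAZ2B (50 nM) with biotin-H3(5-23)K14Ac peptide (50 nM) in PBS pH 7.4, 0.01% Tween-20, preformed 30 min, then compound 30 min at room temperature; top concentration 110uM. AlphaScreen streptavidin donor/nickel chelate acceptor beads (10 ug/mL final), 20 min dark, signal read.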
GLS inh – qHTS for Inhibitors of Glutaminase (GLS). Glutaminase kidney isoform, mitochondrial (Homo sapiens), O94925. GLS enzymatic activity, qHTS titration. Potency, µM (titrated, usually from 45.5 µM), inactives show top-dose activity change, negative = inhibition, usual class: inhibitors. 0.21% of 410,000 active; note: % is set by controls: 0 for no effect and ±100 for the full control effect
Target sequence (O94925 whole entry, looked up, canonical isoform): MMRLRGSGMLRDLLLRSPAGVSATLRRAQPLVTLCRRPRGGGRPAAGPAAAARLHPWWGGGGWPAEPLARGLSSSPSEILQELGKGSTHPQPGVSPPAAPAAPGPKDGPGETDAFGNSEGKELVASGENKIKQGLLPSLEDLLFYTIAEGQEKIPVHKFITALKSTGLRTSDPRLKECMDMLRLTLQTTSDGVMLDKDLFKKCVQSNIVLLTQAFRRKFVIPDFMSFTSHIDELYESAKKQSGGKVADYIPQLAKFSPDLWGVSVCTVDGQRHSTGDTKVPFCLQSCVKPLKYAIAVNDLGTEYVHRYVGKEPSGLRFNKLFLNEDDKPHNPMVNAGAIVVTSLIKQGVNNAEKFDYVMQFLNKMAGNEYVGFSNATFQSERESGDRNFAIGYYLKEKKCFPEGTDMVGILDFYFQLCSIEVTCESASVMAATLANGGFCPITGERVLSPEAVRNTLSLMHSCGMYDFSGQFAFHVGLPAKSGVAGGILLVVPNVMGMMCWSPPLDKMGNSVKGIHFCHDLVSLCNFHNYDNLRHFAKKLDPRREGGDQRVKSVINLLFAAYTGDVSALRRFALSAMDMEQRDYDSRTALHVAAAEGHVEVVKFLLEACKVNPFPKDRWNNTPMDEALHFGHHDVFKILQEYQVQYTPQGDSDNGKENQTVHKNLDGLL
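Read-out is an Amplex red fluorescence increase coupled through glutamate oxidase and HRP, measured before and after 30 min room-temperature incubation. hKGA is in 45 mM KH2PO4 (pH 8.2) with 0.02% Tween-20; glutamine added as 1mM solution.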
HP1b binding inh – HTS for Inhibitors of HP1-beta Chromodomain Interactions with Methylated Histone Tails; Potency, µM (titrated, usually from 114 µM), without a hit: at the highest dose activity change, negative = inhibition, usual class: inhibitors; AlphaScreen HP1-beta / biotin-H3K9me3 peptide binding; Chromobox protein homolog 1 (Homo sapiens), P83916; 0.56% of 390,000 active; note: nearly all actives have a fitted effect of over 70% in size
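Compound inhibition of the preformed complex between 50 nM HP1-beta and 50 nM biotinylated H3K9me3 peptide was read by AlphaScreen. Buffer was PBS pH 7.4 with 0.01% Tween-20. Incubations ran 30 min at room temperature, with 10 ug/mL donor/acceptor beads.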
JMJD2A Tudor inh – qHTS Assay for Inhibitors of JMJD2A-Tudor Domain. Potency, µM (doses to about 114 µM), for the others: at the top dose activity change, negative = inhibition, actives largely listed as inhibitors. AlphaScreen JMJD2A-Tudor / H3K4me3 peptide binding. Lysine-specific demethylase 4A (Homo sapiens), O75164. 4.4% of 390,000 active; note: % is set by controls: 0 for no effect and ±100 for the full control effect; nearly all actives have a fitted effect of over 50% in size
An asterisk follows results filed as active; u = inconclusive; x = no result shown; [ ] = dose if it differs, or a comment. Only some compounds are listed: those with a hit (about 10% of all), similar ones and a draw of the others. Calls come from the whole dose curve; as a rule, active = well fitted curve in the direction sought with a large enough effect; inconclusive = small, poorly fitted or top-dose-only effect, or another doubt; inactive = no such curve, though single readings can be large; an effect the other way counts as inactive or inconclusive. Potency is the fitted concentration of half-maximal effect.

SMILES | G9a block | BAZ2B block | GLS inh | HP1b binding inh | JMJD2A Tudor inh
CCOC(=O)c1c(C)n(C)c2ccc(OCC(O)CN(CC)CC)cc12 (stereo unspecified) | u | -8% | -4% | 13% | -28%
CN(C)c1ccc(CNC(=O)CCS(=O)(=O)c2ccc3c(c2)oc(=O)n3C)cc1 | u | -11% | 1% | 50% | 3%
CC(Sc1ccccc1F)C(=O)Nc1ccc2c(c1)OCCO2 (stereo unspecified) | x | x | 0% | 32% | 5%
CCOC(=O)Cn1nc(C)c(NC(=O)COc2ccc(F)cc2F)c1C | -5% | -1% | x | x | x
COC(=O)c1ccc[n+](CC(=O)Nc2ccc(OC(F)F)cc2)c1 | 45µM* | -14% | 0% | u | u
COc1ccccc1C(=O)NCc1n[nH]c(=S)n1Cc1ccccc1 | u | -3% | -11% | 43% | 35µM*
COC(=O)c1ccc(C2NC(=O)CCC2[N+](=O)[O-])cc1 (stereo unspecified) | 0% | -2% | -6% | 6% | -6%
CC(/C=C/c1ccco1)=N/NC(=O)OC(C)(C)C | 71µM* | -5% | 10% | 23% | -8%
O=C(Nc1cc2nn(-c3ccccc3)nc2cc1Cl)c1ccco1 | 21%[12.7 µM] | -33% | 1% | 21% | -17%
CC1(C)Oc2ccc3ccc(=O)oc3c2/C(=C/O)C1=O | 45µM* | -21% | 2% | 25% | -10%
COc1ccc(C2C(C#N)=C(N)OC3=C2C(=O)CC(C)(C)C3)cc1OC (stereo unspecified) | 3% | -25% | 8% | -12% | -21%
Cc1nc(NC(=O)c2csc3ccccc23)sc1C | 45µM* | -33% | -1% | 17% | -2%
COc1ccc(OC)c(/C=N/NC(=O)CNC(=O)c2ccc(S(=O)(=O)N3CCOCC3)cc2)c1 | 14%[59 µM] | -28% | -15% | 34% | -2%
CCN1CCN(C(=S)c2ccc(Cl)cc2)CC1 | u | -1% | u | u | 79µM*
Cc1ccnc(NC(=S)NC(=O)/C=C/c2ccccc2)c1 | x | 2% | 13% | 33% | -10%
N#Cc1c(Cl)nsc1NN | 7.1µM* | 14µM* | -28% | 45µM* | 50µM*
Cc1c(P(=S)(c2ccccc2)c2ccccc2)[n+]2ccccc2n1C/C=C/c1ccccc1 | x | x | -11% | x | -27%
CC(Sc1nnnn1C1CC1)C(=O)N1CC(=O)Nc2ccccc21 (stereo unspecified) | 1%[12.7 µM] | 14% | 0% | 41% | -3%
Cc1sc(N/N=C/c2cccnc2)nc1-c1ccccc1 | x | u | 17% | -7% | 50µM*
Cc1ccc([N+](=O)[O-])cc1NC(=O)/C=C/C(=O)O | -9%[12.7 µM] | 79µM* | 0% | 27% | -16%
CC1CN(c2ccccc2)CCN1C(=O)c1cc(COc2c(F)cccc2F)on1 (stereo unspecified) | 21% | -7%[57.1 µM] | 6% | 45% | -5%
Cc1csc(=O)n1CCC(=O)OCC(=O)Nc1cc(Cl)ccc1[N+](=O)[O-] | 19%[12.7 µM] | u | 3% | u | u
CCc1c(C)sc(NC(=S)Nc2nc(C)cc(C)n2)c1C(=O)OC | -30% | -34% | 7% | 10% | -27%
O=C(O)CC1SC(=O)N(Cc2ccccc2)C1=O (stereo unspecified) | u | -2% | 14% | 30% | -12%
COc1ccccc1NC(=O)COC(=O)c1ccc(S(=O)(=O)NCc2ccco2)cc1 | 46%[12.7 µM] | u | -7% | 11% | -14%
SMILES | G9a block | BAZ2B block | GLS inh | HP1b binding inh | JMJD2A Tudor inh
C#CCOC(=O)/C(=C/c1ccc(F)cc1)NC(C)=O | -6% | -5% | 1% | 0% | -12%
C(/C=C/c1ccccc1)=N/N1CCN(c2ccccc2)CC1 | u | -7% | 3% | -5% | -24%
CCNc1nc(NCC)nc(SCC(C)=O)n1 | x | 6% | -10% | 47% | 1%
O=C(O)CCN1C(=O)/C(=C/c2ccc(-c3nc4ccccc4s3)o2)SC1=S | u | 3.5µM* | u | u | 6.3µM*
Clc1ccccc1-c1nn2c(-c3ccncc3)nnc2s1 | 3.2µM* | 0% | -26% | u | u
O=C(O)COCc1nc2ccccc2[nH]1 | 79µM* | -20% | -3% | 20% | -27%
CCC(CC)C(=O)Oc1c(Sc2ccccc2[N+](=O)[O-])c(C)nn1C(C)(C)C | 32µM* | u | 4% | u | -35%
S=C(NCc1ccco1)Nc1ccccn1 | u | u | 0% | 34% | -28%
COc1cc(C)c(CNc2cc(C)cc(C)c2)cc1C | u | u | 7% | -16% | 89µM*
O=C(c1ccco1)N1CCN(C(=O)c2cccs2)CC1 | 6% | 6% | 3% | 16% | -9%
CCc1nnc(NC(=O)C2Cc3ccccc3CN2S(=O)(=O)c2cccs2)s1 (stereo unspecified) | 14µM* | -1% | 3% | 30% | -34%
COc1cccc(/C=C/C(=O)N2CC(C)OC(C)C2)c1OC (stereo unspecified) | 4% | 2% | -5% | 6% | 1%
COc1cc(C(=O)N/N=C/c2ccc3c(c2)c2ccccc2n3C)ccc1O | 22% | -23% | -9% | 10% | -14%
CCOc1ccccc1-n1nnnc1SCC(=O)NC(=O)NCc1ccco1 | 79µM* | 50µM* | u | -1% | u
CCn1c(C)cc(/C=C2/SC(=S)NC2=O)c1C | u | -37% | -2% | 9% | -22%
Cc1ccc(C(=O)CN2CCC(NC(=O)C3CCCCC3)CC2)cc1 | u | -36% | -19% | 44% | -25%
Cc1ccc(-n2nc3ccc(NC(=O)c4oc5ccccc5c4C)cc3n2)cc1 | 14%[59 µM] | 1% | 9% | 60% | -5%
COc1ccc(OC)c(NC(=S)NCc2ccc(S(N)(=O)=O)cc2)c1 | 45µM* | 6% | 0% | -18% | -10%
Nc1ncc(-c2ccc([N+](=O)[O-])cc2)cn1 | 3% | -6% | 8% | 24% | -13%
Cc1ccc(CN2CCc3nc(N4CCN(c5ccccc5F)CC4)ncc3C2)s1 | -5%[59 µM] | -28% | -1% | 14% | -19%
Cc1ccc(C(=O)NNC(=O)C2CCCN(c3ncccn3)C2)cc1 (stereo unspecified) | 23% | 10% | 7% | 15% | -4%
CC1(C(=O)NCc2ccccc2Br)CCN1Cc1ccc(-c2ccccn2)cc1 (stereo unspecified) | x | x | 9% | x | x
CN(C)c1ccc(CNCCC2CCOC(C)(C)C2)cc1 (stereo unspecified) | 45µM* | u | x | x | x
COc1ccc(S(=O)(=O)N2CCOCC2)cc1NC(=O)COc1ccc2c(C)cc(=O)oc2c1 | x | x | -2% | 35% | -12%

From PubChem BioAssay
